# In the supplement of paper PMC8975748:
# Structures can show the parent of a compound that is named as a salt. ± gives the standard deviation of the averaged measurements.
# Key:
# [1] = test system: Saccharomyces cerevisiae BY4741 SeMeCo community; assay: z-score of prototroph abundance vs DMSO median; higher = larger share of this subpopulation than in DMSO controls; settings: 10 µM; 24 h; SM minimal medium; subpopulation (auxotrophy): Prototroph
# Outline: (§1)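 A Saccharomyces cerevisiae BY4741 community carried four plasmids, each restoring one auxotrophy and encoding a distinct fluorescent protein. It was pre-grown overnight to OD600 1.0, diluted to 0.3, and 70 µl was added to 384-well plates acoustically predosed with library drugs (10 µM final), then grown 24 h in minimal SM medium. Cells were paraformaldehyde-fixed and imaged by automated confocal microscopy, with single-auxotroph fluorescent strains setting thresholds and autofluorescence correction. Each subpopulation's abundance was scored as a z-score against the vehicle-well median.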
# [2] = test system: Saccharomyces cerevisiae BY4741 SeMeCo community; assay: z-score of subpopulation abundance vs DMSO median, subpopulation auxotrophic for M; higher = larger share of this subpopulation than in DMSO controls; settings: 10 µM; 24 h; SM minimal medium; subpopulation (auxotrophy): M
# Outline: as §1
# [3] = test system: Saccharomyces cerevisiae BY4741 SeMeCo community; assay: z-score of subpopulation abundance vs DMSO median, subpopulation auxotrophic for L; higher = larger share of this subpopulation than in DMSO controls; settings: 10 µM; 24 h; SM minimal medium; subpopulation (auxotrophy): L
# Outline: as §1
# [4] = test system: Saccharomyces cerevisiae BY4741 SeMeCo community; assay: z-score of subpopulation abundance vs DMSO median, subpopulation auxotrophic for U; higher = larger share of this subpopulation than in DMSO controls; settings: 10 µM; 24 h; SM minimal medium; subpopulation (auxotrophy): U
# Outline: as §1
# [5] = test system: Saccharomyces cerevisiae BY4741 SeMeCo community; assay: z-score of subpopulation abundance vs DMSO median, subpopulation auxotrophic for H; higher = larger share of this subpopulation than in DMSO controls; settings: 10 µM; 24 h; SM minimal medium; subpopulation (auxotrophy): H
# Outline: as §1
# [6] = test system: Saccharomyces cerevisiae BY4741 SeMeCo community; assay: z-score of subpopulation abundance vs DMSO median, subpopulation auxotrophic for HU; higher = larger share of this subpopulation than in DMSO controls; settings: 10 µM; 24 h; SM minimal medium; subpopulation (auxotrophy): HU
# Outline: as §1
# [7] = test system: Saccharomyces cerevisiae BY4741 SeMeCo community; assay: z-score of subpopulation abundance vs DMSO median, subpopulation auxotrophic for UM; higher = larger share of this subpopulation than in DMSO controls; settings: 10 µM; 24 h; SM minimal medium; subpopulation (auxotrophy): UM
# Outline: as §1
# [8] = test system: Saccharomyces cerevisiae BY4741 SeMeCo community; assay: z-score of subpopulation abundance vs DMSO median, subpopulation auxotrophic for HL; higher = larger share of this subpopulation than in DMSO controls; settings: 10 µM; 24 h; SM minimal medium; subpopulation (auxotrophy): HL
# Outline: as §1
# [9] = test system: Saccharomyces cerevisiae BY4741 SeMeCo community; assay: z-score of subpopulation abundance vs DMSO median, subpopulation auxotrophic for HLU; higher = larger share of this subpopulation than in DMSO controls; settings: 10 µM; 24 h; SM minimal medium; subpopulation (auxotrophy): HLU
# Outline: as §1
# [10] = test system: Saccharomyces cerevisiae BY4741 SeMeCo community; assay: z-score of subpopulation abundance vs DMSO median, subpopulation auxotrophic for HLM; higher = larger share of this subpopulation than in DMSO controls; settings: 10 µM; 24 h; SM minimal medium; subpopulation (auxotrophy): HLM
# Outline: as §1
# [11] = test system: Saccharomyces cerevisiae BY4741 SeMeCo community; assay: z-score of subpopulation abundance vs DMSO median, subpopulation auxotrophic for HUM; higher = larger share of this subpopulation than in DMSO controls; settings: 10 µM; 24 h; SM minimal medium; subpopulation (auxotrophy): HUM
# Outline: as §1
# [12] = test system: Saccharomyces cerevisiae BY4741 SeMeCo community; assay: z-score of subpopulation abundance vs DMSO median, subpopulation auxotrophic for LUM; higher = larger share of this subpopulation than in DMSO controls; settings: 10 µM; 24 h; SM minimal medium; subpopulation (auxotrophy): LUM
# Outline: as §1
# [13] = test system: Saccharomyces cerevisiae BY4741 SeMeCo community; assay: z-score of subpopulation abundance vs DMSO median, subpopulation auxotrophic for HLUM; higher = larger share of this subpopulation than in DMSO controls; settings: 10 µM; 24 h; SM minimal medium; subpopulation (auxotrophy): HLUM
# Outline: as §1
# [14] = test system: Saccharomyces cerevisiae BY4741 SeMeCo community; assay: mean cell size (pixel area) (pixels); higher = larger cells; settings: 10 µM; 24 h; SM minimal medium
# Outline: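 Yeast cells were fixed with paraformaldehyde, imaged by automated confocal microscopy and analysed in Harmony to obtain mean cell pixel area per well. They came from a four-plasmid fluorescent Saccharomyces cerevisiae BY4741 community, each plasmid complementing one auxotrophy and carrying a fluorescent marker. Before imaging, 70 µl of culture at OD600 = 0.3 was incubated for 24 h in SM medium in 384-well plates predosed acoustically with drug (final 10 µM). Values are means of 3 replicates. Same SeMeCo high-content imaging drug screen: Selleck FDA-approved drugs at 10 µM, 24 h in SM medium, 384-well plates, 3 replicates.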
# [15] = test system: Saccharomyces cerevisiae BY4741 SeMeCo community; assay: z-score of subpopulation abundance vs DMSO median, subpopulation auxotrophic for LM; higher = larger share of this subpopulation than in DMSO controls; settings: 10 µM; 24 h; SM minimal medium; subpopulation (auxotrophy): LM
# Outline: as §1
# [16] = test system: Saccharomyces cerevisiae BY4741 SeMeCo community; assay: z-score of subpopulation abundance vs DMSO median, subpopulation auxotrophic for HM; higher = larger share of this subpopulation than in DMSO controls; settings: 10 µM; 24 h; SM minimal medium; subpopulation (auxotrophy): HM
# Outline: as §1
SMILES,z-score of prototroph abundance [1],z-score of subpopulation abundance [2],z-score of subpopulation abundance [3],z-score of subpopulation abundance [4],z-score of subpopulation abundance [5],z-score of subpopulation abundance [6],z-score of subpopulation abundance [7],z-score of subpopulation abundance [8],z-score of subpopulation abundance [9],z-score of subpopulation abundance [10],z-score of subpopulation abundance [11],z-score of subpopulation abundance [12],z-score of subpopulation abundance [13],mean cell size [14],z-score of subpopulation abundance [15],z-score of subpopulation abundance [16]
CN[C@H]1CC[C@@H](c2ccc(Cl)c(Cl)c2)c2ccccc21 [Sertraline HCl],1.15,0.18,-0.29,-0.41,-1.14,-1.26,-0.56,-0.5,-0.32,-0.66,-0.4,-1.09,-0.97,,,
CN(C)C(=O)COC(=O)Cc1ccc(OC(=O)c2ccc(NC(=N)N)cc2)cc1 [Camostat Mesilate],,-0.25,0.34,-0.37,0.16,-0.36,,,-0.87,-0.36,-0.25,-0.84,-0.69,12.5 ± 0.12,-0.5,
COc1ccc2c3c1O[C@H]1C[C@@H](O)C=C[C@@]31CCN(C)C2 [Galanthamine],-1.09,1.21,0.78,-0.51,0.83,0.48,0.1,,1.67,1.04,,1.02,1.34,12.47 ± 0.052,,1.76
CCN1CCN(C(=O)N[C@@H](C(=O)N[C@@H]2C(=O)N3[C@@H]2SC(C)(C)[C@@H]3C(=O)O)c2ccccc2)C(=O)C1=O [Piperacillin Sodium],-0.12,0.21,1.08,-0.72,-0.01,-0.25,-0.96,,0.68,,0.48,0.86,-0.13,12.6 ± 0.14,0.88,1.21
NNc1nncc2ccccc12 [Hydralazine HCl],0.63,-0.11,-0.91,,-1.09,,0.37,-0.59,-0.68,0.17,,-0.97,-0.64,,-0.56,-0.62
O=C1CN2Cc3c(ccc(Cl)c3Cl)N=C2N1 [Anagrelide HCl],0.08,-0.78,-0.32,-0.23,-0.25,0.3,0.39,,0.58,,0.14,-0.58,0.12,12.3 ± 0.29,-0.53,-0.37
COc1ccc(CNc2nc(N3CCC[C@H]3CO)ncc2C(=O)NCc2ncccn2)cc1Cl [Avanafil],-0.15,0.21,-0.77,0.68,-0.56,0.11,0.93,-0.55,0.58,-0.87,0.44,-0.38,-0.54,12.5 ± 0.16,,0.22
C[C@]12CC[C@@H]3c4ccc(OC(=O)c5ccccc5)cc4CC[C@H]3[C@@H]1CC[C@@H]2O [Estradiol Benzoate],-0.27,0.35,0.05,-0.43,-0.36,-0.12,0.15,-0.31,-0.51,,0.38,0.37,,12.4 ± 0.25,0.31,0.05
Cc1c(-c2ccc(O)cc2)n(Cc2ccc(OCCN3CCCCCC3)cc2)c2ccc(O)cc12 [Bazedoxifene HCl],-0.43,0.94,-0.9,-0.23,1.47,-0.01,-0.08,1.1,-0.15,,-0.15,0.03,-0.25,12.54 ± 0.11,0.49,1.47
CC[C@H]1OC(=O)C[C@@H](O)[C@H](C)[C@@H](O[C@@H]2O[C@H](C)[C@@H](O)[C@H](N(C)C)[C@H]2O)[C@@H](CCN2C[C@H](C)C[C@H](C)C2)C[C@@H](C)C(=O)/C=C/C(C)=C/[C@@H]1CO[C@@H]1O[C@H](C)[C@@H](O)[C@@H](OC)[C@H]1OC [Tilmicosin phosphate],0.18,-0.36,0.06,-0.3,2.1,-0.34,-0.01,-0.13,-0.18,-0.09,-0.09,-0.25,-0.75,12.3 ± 0.3,,-0.03
Clc1ccc(COC(Cn2ccnc2)c2ccc(Cl)cc2Cl)c(Cl)c1 (configuration not stated) [Miconazole Nitrate],-8.17,-6.38,-2.76,3.11,29.9,15.7,1.18,9.42,11.6,19.4,6.7,0.15,9.42,12.3 ± 0.19,-3.18,
CC[C@H](C)C(=O)O[C@H]1C[C@@H](C)C=C2C=C[C@H](C)[C@H](CC[C@@H]3C[C@@H](O)CC(=O)O3)[C@H]21 [Lovastatin],-1.34,0.85,-0.96,,-0.06,,1.08,0.97,0.37,0.86,1.12,0.48,0.35,11.9 ± 0.13,-0.13,0.4
CO[C@@H]1[C@H](OC(=O)/C=C/C=C/C=C/C=C/C(=O)O)CC[C@]2(CO2)[C@H]1[C@@]1(C)O[C@@H]1CC=C(C)C [Fumagillin],,-0.12,1.24,0.58,1.11,1.17,0.11,,2.31,1.1,,2.33,1.71,12.24 ± 0.059,2.31,1.85
CN(C)CCC=C1c2ccccc2CCc2ccccc21 [Amitriptyline HCl],0.95,0.09,-0.56,,-0.87,-0.28,-0.92,,-1.03,-1.26,-0.75,-0.91,-0.81,12.3 ± 0.27,,-0.99
